# Data reported in ChEMBL document CHEMBL1961873, “Compounds: GSK PKIS; Assays: Nanosyn kinase panel” (2012).
# How the values were obtained:
# [1] = target: 5'-AMP-activated protein kinase catalytic subunit alpha-2 (Homo sapiens) (UniProt P54646); conditions: at 1 µM
# [2] = target: T1, NUAK family SNF1-like kinase 1 (Homo sapiens) (UniProt O60285); conditions: at 0.1 µM
# T1 sequence (whole entry): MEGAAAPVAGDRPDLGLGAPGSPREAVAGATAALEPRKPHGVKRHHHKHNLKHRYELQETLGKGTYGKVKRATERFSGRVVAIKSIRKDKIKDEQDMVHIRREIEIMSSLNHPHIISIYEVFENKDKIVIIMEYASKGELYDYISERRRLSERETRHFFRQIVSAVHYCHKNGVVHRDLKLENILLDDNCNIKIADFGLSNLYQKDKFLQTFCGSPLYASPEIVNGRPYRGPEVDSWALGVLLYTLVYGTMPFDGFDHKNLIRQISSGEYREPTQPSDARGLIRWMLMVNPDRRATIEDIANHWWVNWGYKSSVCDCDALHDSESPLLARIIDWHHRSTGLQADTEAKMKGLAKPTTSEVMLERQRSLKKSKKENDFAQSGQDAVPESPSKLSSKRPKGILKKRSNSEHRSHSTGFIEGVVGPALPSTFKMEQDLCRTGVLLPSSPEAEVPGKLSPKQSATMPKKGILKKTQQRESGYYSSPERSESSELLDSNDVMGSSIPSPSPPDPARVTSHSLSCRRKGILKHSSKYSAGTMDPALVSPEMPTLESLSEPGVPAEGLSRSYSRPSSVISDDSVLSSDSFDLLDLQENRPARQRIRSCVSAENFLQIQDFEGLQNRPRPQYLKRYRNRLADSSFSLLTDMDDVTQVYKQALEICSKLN
# [3] = target: T1, NUAK family SNF1-like kinase 1 (Homo sapiens); conditions: at 1 µM
# [4] = target: T2, Serine/threonine-protein kinase BRSK1 (Homo sapiens) (UniProt Q8TDC3); conditions: at 0.1 µM
# T2 sequence (whole entry): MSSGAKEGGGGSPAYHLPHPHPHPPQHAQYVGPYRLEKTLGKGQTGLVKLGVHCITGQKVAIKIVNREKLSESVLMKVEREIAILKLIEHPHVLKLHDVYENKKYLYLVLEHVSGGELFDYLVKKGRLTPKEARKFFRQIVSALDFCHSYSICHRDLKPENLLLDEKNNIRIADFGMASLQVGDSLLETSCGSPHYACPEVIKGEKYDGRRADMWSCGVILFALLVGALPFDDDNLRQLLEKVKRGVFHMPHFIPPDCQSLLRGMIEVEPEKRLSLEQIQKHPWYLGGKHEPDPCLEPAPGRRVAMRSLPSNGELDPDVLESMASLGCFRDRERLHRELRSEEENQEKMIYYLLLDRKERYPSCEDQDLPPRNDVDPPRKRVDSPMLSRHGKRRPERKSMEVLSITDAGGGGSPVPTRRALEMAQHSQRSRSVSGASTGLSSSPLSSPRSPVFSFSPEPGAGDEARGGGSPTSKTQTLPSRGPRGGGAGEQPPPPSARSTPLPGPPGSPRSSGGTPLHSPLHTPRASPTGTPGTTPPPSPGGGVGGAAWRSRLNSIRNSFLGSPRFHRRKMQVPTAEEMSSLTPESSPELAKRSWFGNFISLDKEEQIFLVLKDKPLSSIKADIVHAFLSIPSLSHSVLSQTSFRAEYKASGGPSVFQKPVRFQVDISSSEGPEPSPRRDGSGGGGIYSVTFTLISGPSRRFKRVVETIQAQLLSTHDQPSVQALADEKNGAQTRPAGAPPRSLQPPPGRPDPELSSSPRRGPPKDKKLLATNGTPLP
# [5] = target: T2, Serine/threonine-protein kinase BRSK1 (Homo sapiens); conditions: at 1 µM
# [6] = target: T3, Serine/threonine-protein kinase BRSK2 (Homo sapiens) (UniProt Q8IWQ3); conditions: at 0.1 µM
# T3 sequence (whole entry): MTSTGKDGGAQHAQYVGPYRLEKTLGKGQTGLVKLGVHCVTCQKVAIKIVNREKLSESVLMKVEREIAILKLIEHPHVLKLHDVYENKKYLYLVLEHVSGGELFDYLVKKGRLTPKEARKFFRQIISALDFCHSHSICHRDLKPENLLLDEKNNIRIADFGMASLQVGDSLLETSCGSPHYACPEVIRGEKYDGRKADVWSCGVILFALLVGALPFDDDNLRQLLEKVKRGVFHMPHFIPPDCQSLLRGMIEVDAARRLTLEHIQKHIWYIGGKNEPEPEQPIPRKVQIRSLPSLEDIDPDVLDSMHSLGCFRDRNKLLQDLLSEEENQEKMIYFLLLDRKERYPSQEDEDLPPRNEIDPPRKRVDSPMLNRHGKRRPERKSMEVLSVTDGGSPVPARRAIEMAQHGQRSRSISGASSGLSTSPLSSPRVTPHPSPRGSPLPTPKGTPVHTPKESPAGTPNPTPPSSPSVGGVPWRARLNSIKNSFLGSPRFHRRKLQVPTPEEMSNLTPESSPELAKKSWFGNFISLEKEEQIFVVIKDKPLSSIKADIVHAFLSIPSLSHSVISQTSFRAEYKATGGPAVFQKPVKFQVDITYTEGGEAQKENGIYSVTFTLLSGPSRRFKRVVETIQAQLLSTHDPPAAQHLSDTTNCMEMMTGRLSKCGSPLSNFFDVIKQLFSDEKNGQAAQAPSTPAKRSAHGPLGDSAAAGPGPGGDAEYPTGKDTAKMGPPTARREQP
# [7] = target: T3, Serine/threonine-protein kinase BRSK2 (Homo sapiens); conditions: at 1 µM
# [8] = target: Calcium/calmodulin-dependent protein kinase type 1D (Homo sapiens) (UniProt Q8IU85); conditions: at 0.1 µM
# [9] = target: Calcium/calmodulin-dependent protein kinase type 1D (Homo sapiens) (UniProt Q8IU85); conditions: at 1 µM
# [10] = target: Calcium/calmodulin-dependent protein kinase type II subunit alpha (Homo sapiens) (UniProt Q9UQM7); conditions: at 0.1 µM
# [11] = target: Calcium/calmodulin-dependent protein kinase type II subunit alpha (Homo sapiens) (UniProt Q9UQM7); conditions: at 1 µM
# [12] = target: Calcium/calmodulin-dependent protein kinase type II subunit delta (Homo sapiens) (UniProt Q13557); conditions: at 0.1 µM
# [13] = target: Calcium/calmodulin-dependent protein kinase type II subunit delta (Homo sapiens) (UniProt Q13557); conditions: at 1 µM
# [14] = target: T4, Calcium/calmodulin-dependent protein kinase type IV (Homo sapiens) (UniProt Q16566); conditions: at 0.1 µM
# T4 sequence (whole entry): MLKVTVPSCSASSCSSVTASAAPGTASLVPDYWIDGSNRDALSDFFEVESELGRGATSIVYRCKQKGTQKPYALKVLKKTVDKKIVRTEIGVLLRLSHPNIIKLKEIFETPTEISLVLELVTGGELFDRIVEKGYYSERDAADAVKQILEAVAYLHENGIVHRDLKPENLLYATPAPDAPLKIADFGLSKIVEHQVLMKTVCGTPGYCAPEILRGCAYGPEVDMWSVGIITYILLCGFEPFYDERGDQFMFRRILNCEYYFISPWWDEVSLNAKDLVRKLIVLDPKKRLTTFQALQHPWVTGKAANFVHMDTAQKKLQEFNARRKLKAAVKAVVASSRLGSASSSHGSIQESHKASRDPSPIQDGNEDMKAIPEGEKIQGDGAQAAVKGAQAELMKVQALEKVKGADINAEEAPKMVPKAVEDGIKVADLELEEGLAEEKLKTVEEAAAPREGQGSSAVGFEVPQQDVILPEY
# [15] = target: T4, Calcium/calmodulin-dependent protein kinase type IV (Homo sapiens); conditions: at 1 µM
# [16] = target: T5, Serine/threonine-protein kinase Chk1 (Homo sapiens) (UniProt O14757); conditions: at 0.1 µM
# T5 sequence (whole entry): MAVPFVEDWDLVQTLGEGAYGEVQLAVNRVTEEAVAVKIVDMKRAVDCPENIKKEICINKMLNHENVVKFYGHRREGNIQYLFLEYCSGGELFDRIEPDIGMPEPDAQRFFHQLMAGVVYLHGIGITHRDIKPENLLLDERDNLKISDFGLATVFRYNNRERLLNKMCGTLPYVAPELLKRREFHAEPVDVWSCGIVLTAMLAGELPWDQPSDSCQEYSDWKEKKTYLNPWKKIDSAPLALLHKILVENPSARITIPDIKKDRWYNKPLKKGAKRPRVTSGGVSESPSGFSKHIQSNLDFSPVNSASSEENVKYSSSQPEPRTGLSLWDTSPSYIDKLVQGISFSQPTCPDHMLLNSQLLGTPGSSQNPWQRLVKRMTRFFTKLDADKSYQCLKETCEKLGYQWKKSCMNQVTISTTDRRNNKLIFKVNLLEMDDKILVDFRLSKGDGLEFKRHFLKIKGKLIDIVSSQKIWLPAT
# [17] = target: T5, Serine/threonine-protein kinase Chk1 (Homo sapiens); conditions: at 1 µM
# [18] = target: Serine/threonine-protein kinase Chk2 (Homo sapiens) (UniProt O96017); conditions: at 0.1 µM
# [19] = target: Serine/threonine-protein kinase Chk2 (Homo sapiens) (UniProt O96017); conditions: at 1 µM
# [20] = target: Death-associated protein kinase 1 (Homo sapiens) (UniProt P53355); conditions: at 0.1 µM;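 further: reported figure is the mean inhibition of DAPK1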
# Death-associated protein kinase 1 (Homo sapiens), sequence (P53355 whole entry, looked up): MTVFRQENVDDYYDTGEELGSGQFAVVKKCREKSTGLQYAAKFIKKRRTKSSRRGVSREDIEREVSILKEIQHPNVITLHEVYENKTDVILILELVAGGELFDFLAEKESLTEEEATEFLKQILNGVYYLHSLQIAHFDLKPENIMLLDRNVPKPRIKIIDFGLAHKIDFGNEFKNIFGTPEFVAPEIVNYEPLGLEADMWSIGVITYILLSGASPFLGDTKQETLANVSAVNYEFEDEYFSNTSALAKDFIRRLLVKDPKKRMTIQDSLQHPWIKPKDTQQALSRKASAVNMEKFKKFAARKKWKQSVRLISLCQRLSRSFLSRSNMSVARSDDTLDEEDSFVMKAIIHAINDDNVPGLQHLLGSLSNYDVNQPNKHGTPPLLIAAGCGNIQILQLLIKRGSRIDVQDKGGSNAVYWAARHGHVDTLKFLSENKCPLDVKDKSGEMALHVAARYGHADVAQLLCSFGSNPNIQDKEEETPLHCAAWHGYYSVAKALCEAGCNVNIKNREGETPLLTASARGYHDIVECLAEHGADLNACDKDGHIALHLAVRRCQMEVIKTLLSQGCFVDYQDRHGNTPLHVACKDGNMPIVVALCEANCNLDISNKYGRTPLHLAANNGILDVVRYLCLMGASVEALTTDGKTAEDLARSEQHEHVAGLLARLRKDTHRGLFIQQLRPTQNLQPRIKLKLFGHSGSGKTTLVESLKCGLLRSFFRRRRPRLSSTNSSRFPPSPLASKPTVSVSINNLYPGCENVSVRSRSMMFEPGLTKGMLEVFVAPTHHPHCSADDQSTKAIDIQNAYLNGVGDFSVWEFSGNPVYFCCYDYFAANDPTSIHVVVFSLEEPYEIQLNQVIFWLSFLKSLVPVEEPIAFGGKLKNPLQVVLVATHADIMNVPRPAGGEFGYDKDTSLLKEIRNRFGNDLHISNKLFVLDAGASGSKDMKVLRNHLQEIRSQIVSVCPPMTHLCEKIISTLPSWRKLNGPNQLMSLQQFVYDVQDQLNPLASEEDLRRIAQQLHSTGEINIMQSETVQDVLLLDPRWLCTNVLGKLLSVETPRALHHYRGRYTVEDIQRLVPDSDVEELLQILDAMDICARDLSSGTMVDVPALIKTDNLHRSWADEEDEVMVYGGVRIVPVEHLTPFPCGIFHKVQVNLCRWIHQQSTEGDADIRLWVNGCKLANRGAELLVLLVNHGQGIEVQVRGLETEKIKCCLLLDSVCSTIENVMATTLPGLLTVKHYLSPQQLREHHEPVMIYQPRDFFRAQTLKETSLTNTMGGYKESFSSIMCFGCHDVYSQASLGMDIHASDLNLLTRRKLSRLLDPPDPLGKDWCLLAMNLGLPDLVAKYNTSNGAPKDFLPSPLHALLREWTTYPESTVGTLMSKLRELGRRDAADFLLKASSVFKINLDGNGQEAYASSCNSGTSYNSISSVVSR
# 5'-AMP-activated protein kinase catalytic subunit alpha-2 (Homo sapiens), sequence (P54646 whole entry, looked up): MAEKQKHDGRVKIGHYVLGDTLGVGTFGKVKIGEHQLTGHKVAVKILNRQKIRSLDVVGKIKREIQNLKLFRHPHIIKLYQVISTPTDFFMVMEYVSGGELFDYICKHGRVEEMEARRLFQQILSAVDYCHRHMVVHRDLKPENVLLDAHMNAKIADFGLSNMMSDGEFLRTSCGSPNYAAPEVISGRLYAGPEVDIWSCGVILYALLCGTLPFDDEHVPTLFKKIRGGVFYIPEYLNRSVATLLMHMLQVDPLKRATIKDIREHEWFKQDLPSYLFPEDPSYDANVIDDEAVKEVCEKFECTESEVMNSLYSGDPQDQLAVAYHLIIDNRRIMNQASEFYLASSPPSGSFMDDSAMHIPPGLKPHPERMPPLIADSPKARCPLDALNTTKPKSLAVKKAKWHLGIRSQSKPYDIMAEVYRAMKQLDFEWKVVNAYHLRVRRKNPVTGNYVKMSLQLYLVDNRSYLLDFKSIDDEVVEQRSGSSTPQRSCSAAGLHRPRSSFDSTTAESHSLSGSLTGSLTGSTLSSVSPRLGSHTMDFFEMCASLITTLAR
# Calcium/calmodulin-dependent protein kinase type II subunit delta (Homo sapiens), sequence (Q13557 whole entry): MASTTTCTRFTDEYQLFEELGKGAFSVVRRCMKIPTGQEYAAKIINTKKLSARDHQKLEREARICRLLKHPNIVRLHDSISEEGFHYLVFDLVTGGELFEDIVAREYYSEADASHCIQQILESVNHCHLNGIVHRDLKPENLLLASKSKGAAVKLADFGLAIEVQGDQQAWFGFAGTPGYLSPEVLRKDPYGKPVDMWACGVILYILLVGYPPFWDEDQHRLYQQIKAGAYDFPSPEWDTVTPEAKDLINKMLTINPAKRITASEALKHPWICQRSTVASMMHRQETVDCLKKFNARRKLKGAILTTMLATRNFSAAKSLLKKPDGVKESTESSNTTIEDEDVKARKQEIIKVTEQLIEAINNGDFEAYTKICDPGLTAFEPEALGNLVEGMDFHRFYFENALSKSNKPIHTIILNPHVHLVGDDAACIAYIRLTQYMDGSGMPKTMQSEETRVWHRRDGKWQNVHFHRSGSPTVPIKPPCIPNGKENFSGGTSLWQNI
# Serine/threonine-protein kinase Chk2 (Homo sapiens), sequence (O96017 whole entry): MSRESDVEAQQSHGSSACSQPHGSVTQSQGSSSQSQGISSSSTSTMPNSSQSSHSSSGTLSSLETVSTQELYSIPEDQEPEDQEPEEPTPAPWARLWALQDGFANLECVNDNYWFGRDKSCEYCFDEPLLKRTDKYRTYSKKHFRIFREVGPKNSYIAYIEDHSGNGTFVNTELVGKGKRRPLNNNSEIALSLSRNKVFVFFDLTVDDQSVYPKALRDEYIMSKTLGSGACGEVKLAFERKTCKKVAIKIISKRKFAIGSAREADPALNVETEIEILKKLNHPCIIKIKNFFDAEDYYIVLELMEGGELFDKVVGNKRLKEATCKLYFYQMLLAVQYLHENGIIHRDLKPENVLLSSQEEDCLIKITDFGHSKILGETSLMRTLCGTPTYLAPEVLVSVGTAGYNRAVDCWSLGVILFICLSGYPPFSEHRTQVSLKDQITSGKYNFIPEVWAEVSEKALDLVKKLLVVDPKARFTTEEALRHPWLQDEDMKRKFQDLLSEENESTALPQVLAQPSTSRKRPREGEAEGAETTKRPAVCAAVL
# Calcium/calmodulin-dependent protein kinase type II subunit alpha (Homo sapiens), sequence (Q9UQM7 whole entry): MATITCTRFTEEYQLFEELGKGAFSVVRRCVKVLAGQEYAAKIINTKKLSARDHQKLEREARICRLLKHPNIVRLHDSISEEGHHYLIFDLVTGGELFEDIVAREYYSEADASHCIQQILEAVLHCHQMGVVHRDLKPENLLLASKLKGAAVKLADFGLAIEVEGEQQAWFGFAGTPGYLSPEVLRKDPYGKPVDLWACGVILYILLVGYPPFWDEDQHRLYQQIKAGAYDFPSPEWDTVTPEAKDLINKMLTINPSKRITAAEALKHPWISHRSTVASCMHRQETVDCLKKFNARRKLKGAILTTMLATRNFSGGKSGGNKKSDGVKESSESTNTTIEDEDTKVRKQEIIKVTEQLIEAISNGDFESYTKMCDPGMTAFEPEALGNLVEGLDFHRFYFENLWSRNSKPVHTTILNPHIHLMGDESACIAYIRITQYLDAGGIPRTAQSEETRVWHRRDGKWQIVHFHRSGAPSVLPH
# Calcium/calmodulin-dependent protein kinase type 1D (Homo sapiens), sequence (Q8IU85 whole entry, looked up): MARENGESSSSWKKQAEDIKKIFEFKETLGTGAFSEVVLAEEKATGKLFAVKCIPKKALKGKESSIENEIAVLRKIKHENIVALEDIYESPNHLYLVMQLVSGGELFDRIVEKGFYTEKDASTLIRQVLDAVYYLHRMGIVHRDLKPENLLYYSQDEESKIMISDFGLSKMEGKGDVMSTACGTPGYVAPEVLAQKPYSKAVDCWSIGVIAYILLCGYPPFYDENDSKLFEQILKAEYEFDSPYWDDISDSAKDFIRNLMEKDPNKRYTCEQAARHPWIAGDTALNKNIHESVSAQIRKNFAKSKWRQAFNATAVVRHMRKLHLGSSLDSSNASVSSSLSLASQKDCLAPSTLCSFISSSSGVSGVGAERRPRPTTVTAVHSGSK
SMILES,inhibition [1] [%],inhibition [2] [%],inhibition [3] [%],inhibition [4] [%],inhibition [5] [%],inhibition [6] [%],inhibition [7] [%],inhibition [8] [%],inhibition [9] [%],inhibition [10] [%],inhibition [11] [%],inhibition [12] [%],inhibition [13] [%],inhibition [14] [%],inhibition [15] [%],inhibition [16] [%],inhibition [17] [%],inhibition [18] [%],inhibition [19] [%],inhibition [20] [%]
CCCN1CCC(c2ccc(Nc3nc(Nc4cc(F)ccc4C(N)=O)c4cc[nH]c4n3)c(OC)c2)CC1,13.2,31.8,62.8,0.82,2.49,2.24,6.88,22.9,71.5,8.79,43.6,20.9,71,7.54,37.9,0.91,10.7,58.3,80.9,3.52
Cc1cccc2c1NC(=O)/C2=N\Nc1ccc(S(N)(=O)=O)cc1,4.04,4.52,19,1.12,3.16,0.94,4.49,0.23,1.75,4.56,3.33,3.36,3.56,0.62,1.1,0.95,5.04,1.68,2.64,3.69
CC(C)(CO)CNC(=O)c1ccc2c(c1)/C(=N/Nc1ccc(S(N)(=O)=O)cc1)C(=O)N2,33.7,19.7,58.6,6.46,37.7,11.6,52.2,0.39,1.92,-0.2,4.28,0.61,12.2,0.55,-0.51,0.39,-3.69,-0.89,5.93,-0.17
